The nature of experiment [1]: Viability qHTS for spleen associated tyrosine kinase inhibitor (SYKi) drug resistant MV4-11 cells (AID 1963824). Note: nearly all actives have a fitted effect of over 35% in size. Note: potency is the fitted concentration of half-maximal effect. The procedure, abridged: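 SYK-inhibitor-resistant MV4-11 AML cells were seeded at 500 per well onto compound and cultured 72 hours (37 °C, 5% CO2). CellTiter-Glo was then added, and after 10 min at room temperature, luminescence gave viability.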
In general terms: qHTS replaces the single test concentration by a dilution series.

Experiment [2] is described as follows: Quantitative highthroughput screen to assess conditional lethalithy of NOMO1 cells grown in RPMI1640 with untreated serum (RPMI+s) (AID 1963876).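 For Viability: 100% = DMSO wells and 0% = empty wells without cells.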 Note: nearly all actives have a fitted effect of over 35% in size. Note: potency is the fitted concentration of half-maximal effect. The procedure, abridged:
(§1)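 Each medium arm—HPLM with 10% dialyzed FBS, or RPMI1640 with 5 mM glucose and 10% untreated or dialyzed FBS—was screened against an 11-point, 3-fold compound titration for 48 h at 37 °C, with CellTiter-Glo luminescence as endpoint.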

The nature of experiment [3]: Quantitative highthroughput screen to assess conditional lethalithy of NOMO1 cells grown in Human Plasma-Like Medium with dialyzed fetal bovine serum (HPLM+ds) (AID 1963878).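 For Viability: 100% = DMSO wells and 0% = empty wells on each plate.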 Note: nearly all actives have a fitted effect of over 35% in size. Note: potency is the fitted concentration of half-maximal effect. The procedure, abridged: as §1
Experiment [4] is described as follows: Quantitative highthroughput screen to assess conditional lethalithy of P12 Ichikawa cells grown in Human Plasma-Like Medium with dialyzed fetal bovine serum (HPLM+ds) (AID 1963879). For Viability: series mostly up to about 46 µM. Note: nearly all actives have a fitted effect of over 35% in size. Note: potency is the fitted concentration of half-maximal effect. Conditions: Potency: viability. The gist of the method: as §1
The nature of experiment [5]: Quantitative highthroughput screen to assess conditional lethalithy of P12 Ichikawa cells grown in RPMI1640 with dialyzed fetal bovine serum (RPMI+ds) (AID 1963880).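 For Viability: 100% = DMSO wells and 0% = empty wells on each plate.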 Note: nearly all actives have a fitted effect of over 35% in size. Note: potency is the fitted concentration of half-maximal effect. Conditions: Potency: P12-Ichikawa viability. The procedure, abridged: as §1
Experiment [6] can be described thus: Quantitative highthroughput screen to assess conditional lethalithy of P12 Ichikawa cells grown in RPMI1640 with untreated serum (RPMI+s) (AID 1963881).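 For Viability: series mostly up to about 46 µM; 100% = DMSO wells and 0% = empty wells without cells.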 Note: nearly all actives have a fitted effect of over 35% in size. Note: potency is the fitted concentration of half-maximal effect. Conditions: Potency: viability. The procedure, abridged:
as §1

Experiment [7] can be described thus: Quantitative highthroughput screen to assess conditional lethalithy of SEM cells grown in Human Plasma-Like Medium with dialyzed fetal bovine serum (HPLM+ds) (AID 1963882). For Viability: series mostly up to about 46 µM. Note: nearly all actives have a fitted effect of over 35% in size. Note: potency is the fitted concentration of half-maximal effect. The procedure, abridged: as §1
A short description of experiment [8]: Quantitative highthroughput screen to assess conditional lethalithy of SEM cells grown in RPMI1640 with unreated serum (RPMI+s) (AID 1963883).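 For Viability: 100% = DMSO wells and 0% = empty wells without cells.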 Note: nearly all actives have a fitted effect of over 35% in size. Note: potency is the fitted concentration of half-maximal effect. The procedure, abridged: as §1
The nature of experiment [9]: Quantitative highthroughput screen to assess conditional lethalithy of SEM cells grown in RPMI1640 with dialyzed fetal bovine serum (RPMI+ds) (AID 1963884).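 For Viability: series mostly up to about 46 µM; 100% = DMSO control wells and 0% = empty wells without cells.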 Note: nearly all actives have a fitted effect of over 35% in size. Note: potency is the fitted concentration of half-maximal effect. The procedure, abridged: as §1
A short description of experiment [10]: Cellular viability qHTS for adrenocortical cancer (ACC) cell line NCI-H295R (AID 1963990). Note: nearly all actives have a fitted effect of over 60% in size. Note: potency is the fitted concentration of half-maximal effect. The procedure, abridged: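 Luminescent ATP read-out (CellTiter-Glo, 20 min RT) after 48 h drug exposure of NCI-H295R cells; a titration up to 46 uM final. Data normalized to doxorubicin (100% inhibition) and DMSO (0%); 4-parameter fit gives IC50, max response.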
Experiment [11] is described as follows: Cellular viability qHTS for adrenocortical cancer (ACC) cell line SW-13 (AID 1963989).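 For activity (max response): cells grown in serum-free medium with ITS supplement; % is set by controls: 0 for no effect and ±100 for the full control effect.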 Note: nearly all actives have a fitted effect of over 65% in size. Note: potency is the fitted concentration of half-maximal effect. Conditions: SW-13 ACC cells viability, CellTiter-Glo, 48 h; activity (max response): stronger effect = lower value. The procedure, abridged: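 SW-13 cells in ITS-supplemented serum-free DMEM were plated overnight, then exposed for 48 h at 37C to compound titrations (up to 46 uM final). Viability was read by CellTiter-Glo luminescence; four-parameter logistic fits gave IC50 and efficacy.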

Experiment [12] in a line: Quantitative highthroughput screen to assess conditional lethalithy of NOMO1 cells grown in RPMI1640 with dialyzed fetal bovine serum (RPMI+ds) (AID 1963877).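 Note: series mostly up to about 46 µM; 100% = DMSO control wells and 0% = empty wells; nearly all actives have a fitted effect of over 30% in size.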 The gist of the method: as §1

Values joined by “and” are separate entries in the source; they are usually repeats but may differ in a detail not shown here. Equal entries are not always repeated. Inconclusive results are not listed. A number with no mark means an inactive call. Active and inactive are the calls of the source. Calls come from the whole dose curve; as a rule, active = well fitted curve in the direction sought with a large enough effect; inconclusive = small, poorly fitted or top-dose-only effect, or another doubt; inactive = no such curve, though single readings can be large; an effect the other way counts as inactive or inconclusive.

In the case of `Cc1c(OCC(F)(F)F)ccnc1CS(=O)c1nc2ccccc2[nH]1` (stereo unspecified), the Potency in experiment [1] is 16.6 µM (active). Moreover, the Potency result in experiment [2], in experiment [3], in [4], in experiment [5], in [6] and in experiment [7] was “inactive” each time. The Potency result in experiment [8], in experiment [9] and in [10] was “inactive” each time.
Regarding `Cc1ccc(-n2[nH]c(C)c(N=Nc3cccc(-c4cccc(C(=O)O)c4)c3O)c2=O)cc1C`, the figures for the Potency in [1] and in experiment [4] were 13.3 µM (active) and 16.6 µM (active), respectively. Further, the Potency entry in [2] was “inactive”. In experiment [11], the activity (max response) was 7.78%.
`O=C1C(Cl)=C(NCCN2CCOCC2)C(=O)c2ncccc21`: the Potency is 2.09 µM (active) in experiment [1]; 10.5 µM (active) in experiment [2]; 14.8 µM (active) in [3]; 20.9 µM (active) in [5]; 23.5 µM (active) in experiment [6]; 10.5 µM (active) in [7]. In addition, the Potency is 7.43 µM (active) in experiment [9] and 3.55 µM (active) in experiment [11].
For `COc1ccc(C2=N[C@H](c3ccc(Cl)cc3)[C@H](c3ccc(Cl)cc3)N2C(=O)N2CCNC(=O)C2)c(OC(C)C)c1`, the Potency is 16.6 µM (active) in experiment [1]; 23.5 µM (active) in experiment [2]; 10.5 µM (active) in experiment [3]; 10.5 µM (active) in experiment [4]; 0.235 µM (active) in [7]; 0.418 µM (active) in [8]. The Potency is 0.187 µM (active) in experiment [9] and 31.6 µM (active) in experiment [11].
As for `CCCCC(F)(F)[C@@]1(O)CC[C@H]2[C@H](CC(=O)[C@@H]2CCCCCCC(=O)O)O1`, the Potency in experiment [1] was 0.0295 µM (active). In addition, the Potency result in [2], in experiment [4], in experiment [5], in experiment [6], in experiment [7] and in experiment [8] was “inactive” in each case. Further, the Potency result in experiment [9] and in experiment [10] was “inactive” throughout. Further, the activity (max response) in experiment [11] is 8.13%.
As to `COc1cc2nccc(Oc3ccc(NC(=O)Nc4ccc(F)cc4F)c(F)c3)c2cc1OC`, the figures for the Potency in experiment [1], in experiment [4] and in experiment [8] were 0.0517 µM (active), 23.5 µM (active) and 0.209 µM (active), respectively. Further, the Potency result in experiment [2] and in experiment [3] was “inactive” each time. Also, the activity (max response) in [11] is -11.6%.
Turning to `NC(N)=NC(=O)c1nc(Cl)c(N)nc1N`, the Potency in experiment [1] was 12.1 µM (active) and 668 nM (active); in [2], 0.935 µM (active); in experiment [4], 4.69 µM (active); in [5], 13.2 µM (active); in [6] it was 4.69 µM (active). The Potency entry in experiment [7], in [8] and in experiment [9] was “inactive” throughout. In addition, the activity (max response) in [11] was -8.19% and -7.03%.
Take `CCOc1cc(CC(=O)N[C@@H](CC(C)C)c2ccccc2N2CCCCC2)ccc1C(=O)O`: the Potency entry in experiment [1], in [8] and in experiment [9] was “inactive” each time. The Potency in experiment [2] was 0.332 µM (active); in [4], 2.35 µM (active); in experiment [5], 3.32 µM (active); in [6], 2.64 µM (active); in experiment [10] it was 25.1 µM (active).
As to `CCCCCCCCCCCCCCCC(=O)O[C@H]1[C@@H](O)[C@@H](O)[C@@H]([C@H](NC(=O)[C@@H]2C[C@@H](CCC)CN2C)[C@H](C)Cl)O[C@@H]1SC`, the values for the Potency in experiment [1] and in [2] were 23.5 µM (active) and 11.8 µM (active), respectively. In addition, the Potency entry in experiment [4], in [5], in experiment [6], in experiment [7], in experiment [8] and in experiment [9] was “inactive” in each case. In addition, in experiment [10], the Potency entry is “inactive”. Besides, the activity (max response) in experiment [11] was 13.6%.
With `CN(C)CCN(C)C(=O)c1ccc(NC(=O)Nc2ccc(-c3nc(N4CCOCC4)c4ccn(CC(F)(F)F)c4n3)cc2)cc1`, the Potency was 0.0525 µM (active) in experiment [1], 0.132 µM (active) in experiment [2], 0.708 µM (active) in experiment [11] and 3.16 µM (active) in experiment [10].
On the same counts, the results for `COc1cc2nccc(Oc3ccc(NC(=O)C4(C(=O)Nc5ccc(F)cc5)CC4)cc3)c2cc1OC` are 0.0093 µM (active), “inactive”, 12.6 µM (active) and 10 µM (active).
For `COc1ncc(-c2ccc3nccc(-c4ccnnc4)c3c2)cc1NS(=O)(=O)c1ccc(F)cc1F`, the Potency in [1] was 58 nM (active) and 132 nM (active); in experiment [2], 0.105 µM (active); in experiment [5], 2.09 µM (active); in experiment [6], 0.743 µM (active); in experiment [7], 0.469 µM (active); in experiment [9] it was 0.372 µM (active). The values for the Potency in [11] and in experiment [10] were 1.12 µM (active) and 0.0282 µM (active), respectively.
As to `c1ccc2c(Cc3c[nH]c4ccccc34)c[nH]c2c1`, the Potency in experiment [1], in experiment [3] and in experiment [9] was 20.9 µM (active) in each case. For the same compound, the Potency entry in [2] is “inactive”.
On to `CC(C)(C#N)c1cc(Cn2cncn2)cc(C(C)(C)C#N)c1`, for which the Potency result in experiment [1], in experiment [12], in experiment [3], in [4], in experiment [5] and in [6] was “inactive” each time. The Potency entry in experiment [7], in experiment [8], in experiment [9] and in experiment [10] was “inactive” throughout. Further, the activity (max response) in experiment [11] was 5.22%.
Take `C[C@]12CC[C@@H]3c4ccc(O)cc4C[C@@H](CCCCCCCCCS(=O)CCCC(F)(F)C(F)(F)F)[C@H]3[C@H]1CC[C@H]2O` (stereo partly specified): in experiment [1], the Potency is 4.68 µM (active). The Potency entry in [12], in experiment [3], in [4], in experiment [5], in experiment [6] and in [7] was “inactive” in each case. Further, the Potency result in experiment [8], in experiment [9] and in experiment [10] was “inactive” throughout. Besides, the activity (max response) in experiment [11] is -14.8%.
Turning to `COc1ccc(CC2SC(=O)NC2=O)cc1C(=O)NCc1ccc(C(F)(F)F)cc1` (stereo unspecified), the Potency in experiment [1] is 18.6 µM (active). Besides, the Potency entry in experiment [2], in experiment [3], in experiment [4], in experiment [5] and in [6] was “inactive” in each case. Moreover, the activity (max response) in experiment [11] is -17.2%.
Regarding `COc1ccc(C(=O)CC2(O)C(=O)Nc3c(Cl)ccc(Cl)c32)cc1` (stereo unspecified), the Potency in [1] was 3.26 µM (active); in experiment [2], 9.35 µM (active); in experiment [4] it was 4.18 µM (active); in experiment [6], 4.69 µM (active); in [7], 4.18 µM (active); in experiment [8], 3.72 µM (active). The Potency in [9] is 4.18 µM (active). Besides, in experiment [10], the Potency entry is “inactive”.
With `CN(C)C(=O)c1ccc(S(=O)(=O)c2ccc(NC(=O)[C@@](C)(O)C(F)(F)F)c(Cl)c2)cc1`, the Potency was 9.2 µM (active) and 3.72 µM (active) in experiment [1]; 11.8 µM (active) in experiment [2]; 10.5 µM (active) in experiment [3]; 14.8 µM (active) in experiment [6]; 11.8 µM (active) in experiment [8]. Moreover, the Potency result in experiment [10] was “inactive”.

Values taken from PubChem BioAssay (NCATS).
